Laboratory results as given in PubChem BioAssay AID1347074 (Center for Chemical Genomics, University of Michigan, 2019).
Hit rate of the full screen: of about 47,000 compounds, about 2,800 (6%) were called active. What follows is part of a selection rich in actives, with near analogues and random picks from the rest. Values without a mark were called inactive. Rule as the data show it: active = z-score above about 3 (passing the limit was not always enough); inactive = the rest.

Target: Endoribonuclease Dicer (Homo sapiens) (UniProt Q9UPY3)
Assay: inhibitors of Dicer pre-microRNA processing, primary screen, biochemical, cat-ELCCA, chemiluminescence (AID 1347074);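 also: plate controls were vehicle for no effect and no enzyme for full effect; higher signal means more uncleaved substrate so more Dicer inhibition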
Settings: cat-ELCCA pre-miR-21 Dicer processing, at 25 µM, hits give high values

Chain of Endoribonuclease Dicer (Homo sapiens) (Q9UPY3 whole entry, looked up): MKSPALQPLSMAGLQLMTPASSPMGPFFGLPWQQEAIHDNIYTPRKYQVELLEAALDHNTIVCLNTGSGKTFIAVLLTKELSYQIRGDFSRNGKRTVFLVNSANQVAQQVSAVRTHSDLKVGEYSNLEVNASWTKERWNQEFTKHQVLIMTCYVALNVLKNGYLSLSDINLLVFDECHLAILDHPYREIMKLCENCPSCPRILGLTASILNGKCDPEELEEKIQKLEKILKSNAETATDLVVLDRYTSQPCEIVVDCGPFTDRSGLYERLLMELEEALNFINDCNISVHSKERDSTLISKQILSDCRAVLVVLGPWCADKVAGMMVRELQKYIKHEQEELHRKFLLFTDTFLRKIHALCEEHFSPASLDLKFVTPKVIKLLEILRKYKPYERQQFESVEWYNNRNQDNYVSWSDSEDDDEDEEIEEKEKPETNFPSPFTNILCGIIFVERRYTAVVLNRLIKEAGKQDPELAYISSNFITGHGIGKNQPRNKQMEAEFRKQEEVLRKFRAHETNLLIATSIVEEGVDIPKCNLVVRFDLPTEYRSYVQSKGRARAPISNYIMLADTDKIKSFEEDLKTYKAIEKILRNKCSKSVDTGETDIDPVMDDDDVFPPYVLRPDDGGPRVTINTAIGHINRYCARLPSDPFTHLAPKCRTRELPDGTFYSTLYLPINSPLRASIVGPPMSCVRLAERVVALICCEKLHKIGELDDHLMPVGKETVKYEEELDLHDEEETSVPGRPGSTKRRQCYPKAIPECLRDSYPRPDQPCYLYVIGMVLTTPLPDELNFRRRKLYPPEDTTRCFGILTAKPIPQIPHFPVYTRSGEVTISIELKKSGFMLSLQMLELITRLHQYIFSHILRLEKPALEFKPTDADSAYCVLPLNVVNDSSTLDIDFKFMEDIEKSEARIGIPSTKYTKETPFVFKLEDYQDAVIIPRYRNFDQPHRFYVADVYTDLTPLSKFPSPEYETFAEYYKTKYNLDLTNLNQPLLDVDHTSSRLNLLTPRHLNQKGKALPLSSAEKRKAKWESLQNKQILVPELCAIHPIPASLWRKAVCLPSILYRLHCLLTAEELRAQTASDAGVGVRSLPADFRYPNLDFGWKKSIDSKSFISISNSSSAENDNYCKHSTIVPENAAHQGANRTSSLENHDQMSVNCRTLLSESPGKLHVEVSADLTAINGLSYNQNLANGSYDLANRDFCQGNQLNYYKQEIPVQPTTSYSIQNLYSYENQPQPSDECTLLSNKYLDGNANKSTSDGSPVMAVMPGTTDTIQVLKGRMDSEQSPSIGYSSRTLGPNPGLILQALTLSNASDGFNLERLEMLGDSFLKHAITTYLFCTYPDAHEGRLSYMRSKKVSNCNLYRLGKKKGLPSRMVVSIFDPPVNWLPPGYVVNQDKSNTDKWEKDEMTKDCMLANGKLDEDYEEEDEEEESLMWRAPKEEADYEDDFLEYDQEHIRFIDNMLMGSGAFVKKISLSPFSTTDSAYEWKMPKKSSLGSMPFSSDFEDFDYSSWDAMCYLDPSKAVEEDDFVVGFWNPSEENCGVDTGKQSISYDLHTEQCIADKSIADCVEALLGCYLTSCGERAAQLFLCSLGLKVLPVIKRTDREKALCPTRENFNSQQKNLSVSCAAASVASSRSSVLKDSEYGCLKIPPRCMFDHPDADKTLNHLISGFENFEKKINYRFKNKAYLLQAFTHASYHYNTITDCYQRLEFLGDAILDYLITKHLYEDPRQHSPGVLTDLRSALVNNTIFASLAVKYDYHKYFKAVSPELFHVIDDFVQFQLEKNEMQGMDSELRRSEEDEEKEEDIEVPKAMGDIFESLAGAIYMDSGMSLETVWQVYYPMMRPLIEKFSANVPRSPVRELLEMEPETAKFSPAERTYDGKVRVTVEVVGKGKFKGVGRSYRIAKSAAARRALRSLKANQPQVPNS

SMILES	z-score
O=C1CCCC2=C1C(c1ccc([N+](=O)[O-])o1)Nc1ccc(C(=O)c3ccccc3)cc1N2 (stereo not given)	4.19 (active)
O=C(Oc1ccc(Cl)cc1Cl)c1ccc(Cl)cc1[N+](=O)[O-]	4.36 (active)
Cc1ccc2nc(-c3cccnc3)[nH]c2c1	-0.74
O=C1CC(N2CCN(c3cccc(Cl)c3)CC2)C(=O)N1c1cccc(Cl)c1 (stereo not given)	0.79
COc1cccc(/C=N/NC(=S)Nc2cc(C(F)(F)F)cc(C(F)(F)F)c2)c1O	5.84 (active)
Cc1nc(-n2cccc2)sc1C(=O)N/N=C/c1ccc(Cl)cc1	0.46
COc1ccc(COC(=O)C2=C(C)NC3=C(C(=O)CCC3)C2c2ccc(Br)cc2)cc1 (stereo not given)	0.32
COc1ccc(CCNC(N)=O)cc1OC	5.13 (active)
Cc1ccc(Sc2nc3ccc(Cl)cc3s2)cc1	-1.81
Cn1ccnc1SCC(=O)Nc1cccc2nsnc12	-4.69
O=C1NC(c2ccccc2)=N/C1=C/c1ccc(F)cc1	3.84 (active)
COC(=O)C1=C(C)NC2=C(C(=O)CC(C)(C)C2)C1c1cc(Cl)c(O)c(OC)c1 (stereo not given)	3.12
Clc1ccc(-c2nn3c(-c4ccc(Cl)cc4)nnc3s2)cc1	0.14
O=C1COCC(=O)N1c1ccc(F)cc1F	2.81
Cc1cn(C(=O)Nc2ccccc2)nc1-c1cccs1	1.17
CCCCCCCCc1ccc(C(=O)O)cc1	-0.9
Cn1c(-c2ccccc2)nc2c(c1=O)C1(CCCCC1)Cc1ccccc1-2	-0.41
C=CCN(C(=O)c1ccccc1Cl)c1ccccc1C(=O)NCC(=O)OCC	-0.79
Cn1nc(Oc2nc(N3CCCCC3)nc(N3CCCCC3)n2)ccc1=O	1.65
S=c1nn[nH]n1-c1ccc(Cl)cc1Cl	-0.38
Cc1ccc(C(=O)NNc2ncnc3sccc23)cc1	0.13
O=C(Nc1cc(Cl)cc(Cl)c1)Nc1cnccc1C(F)(F)F	0.4
CC(C)(C)c1ccc(-c2cc(NC(=O)c3ccc(Cl)cc3)n[nH]2)cc1	1.49
COC(=O)c1c(NC(=O)COc2ccccc2)sc2c1CCCC2	0.4

SMILES	z-score
Cc1sc2nc(-c3ccccc3F)oc(=O)c2c1C	3.11 (active)
NC1=NC(c2cc(F)cc(F)c2)n2c(nc3ccccc32)N1 (stereo not given)	-1.88
S=c1[nH]nc(CSCc2nc(-c3ccccc3)cs2)n1-c1ccc(Cl)cc1	-0.05
CN(C(=O)CSc1nc(C2CCCCC2)c(C#N)c(=O)[nH]1)c1ccccc1	-0.59
Cc1cc(C)c2c(-n3cccc3)c(C(=O)c3ccc(Cl)cc3)sc2n1	-2.32
CN(C)[C@@H]1C(=O)C(C(N)=O)=C(O)[C@@]2(O)C(=O)C3=C(O)c4c(O)ccc(Cl)c4[C@@H](O)[C@H]3C[C@@H]12	0.22
CC(C)N1CNc2nc3ccccc3n2C1	1.6
Cc1cc(C)nc(N2CCN(c3ncnc4sc5c(c34)CCCC5)CC2)n1	5.88
Cc1ccc(C)c(-c2nc(C)sc2CC(=O)O)c1	0.81
CCOC(=O)c1ccc(NCN2C(=O)c3ccccc3C2=O)cc1	0.49
COc1ccc2c(c1)CCCC2=Nc1ccccc1C(F)(F)F	4.81 (active)
COc1ccc(-c2cc(C)nc3nc(N)nn23)cc1	-1.68
O=C(Cn1nc(C(F)(F)F)c2c1CCCC2)Nc1ccc(Cl)cc1	1.11
Cc1[nH]n(C)c(=O)c1C(=O)c1c(-c2c(Cl)cccc2Cl)noc1C	-0.59
N#Cc1ccsc1N1C(=O)c2ccccc2C1=O	0.31
Cc1cc(Br)c(NC(=O)c2ccc(Cl)cc2)c(Br)c1	4.71 (active)
COc1ccc(O)c(C2=NN3C(C2)c2cc(Cl)ccc2OC3c2cccnc2)c1 (stereo not given)	-1.34
CCn1c(=O)c2c(n3c(SCC(N)=O)nnc13)-c1ccccc1CC21CCCCC1	5.92 (active)
O=C1CC(N2CCN(C(c3ccccc3)c3ccccc3)CC2)C(=O)N1c1cccc(Cl)c1 (stereo not given)	-0.21
O=C(O)CCCC(=O)Nc1ccc2c(c1)OCCO2	-0.36
COc1ccc(N2CCN(Cc3nc4c(c(=O)n(C)c(=O)n4C)n3CC(=O)C(C)(C)C)CC2)cc1	-2.02
O=C(c1cccnc1)N(c1cc2sc(=O)oc2c2ccccc12)S(=O)(=O)c1ccccc1	-2.86
O=C1C2=C(Nc3ccccc3S(=O)(=O)C2c2ccc(Cl)cc2)c2ccccc21 (stereo not given)	5.21 (active)
CC(c1ccccc1)C1C(C#N)=C(N)Oc2n[nH]c(-c3ccccc3)c21 (stereo not given)	-0.54

SMILES	z-score
C#CC(CCN1CCCCC1)(OC)c1ccccc1 (stereo not given)	-0.6
O=C1N(c2ccccc2)C(=Nc2ccccc2)SC12CC2	4.33 (active)
COCCCNC(=S)Nc1ccc(C)cc1C	-0.42
O=C(Nc1nc2ccsc2c(=O)s1)c1ccccc1	-0.44
C/C(=N\OC(=O)Nc1ccc(Cl)cc1)c1cc(-c2ccccc2)no1	-0.26
CC1=CC(C)(C)N(S(=O)(=O)c2ccc(C)cc2)c2cc3c(cc21)OCO3	3.26 (active)
Cc1ccc(C2CC(c3cccc(C)c3)n3nc(N)nc3N2)cc1 (stereo not given)	0.14
COc1nc(NC(C)(C)C)nc(Oc2ccc(=O)[nH]n2)n1	-0.91
COc1ccc(S(=O)(=O)N(C(=O)c2ccncc2)c2ccc3oc(=O)sc3c2)cc1OC	3.3 (active)
Cc1ccc(C(=O)Nc2ccccc2Sc2nc3ccccc3c(C)c2C#N)cc1	-1.01
CCCCSC1=C(C#N)C(=O)NC(C)S1 (stereo not given)	1.98
CSc1sc(C(=O)Nc2ccc(Cl)cc2)c2c1S(=O)(=O)N(C)c1ccccc1-2	-0.3
O=C(O)CC1S/C(=N\N=C\c2ccco2)NC1=O (stereo not given)	-0.87
O=C(O/N=C(/Cc1ccccc1)C(F)(F)F)c1ccc(Cl)cc1	-0.11
CCCCCc1c(C)nc(N2CCN(Cc3ccc4c(c3)OCO4)CC2)[nH]c1=O	3.11 (active)
CCCCn1nnc2sc3c(c2c1=O)CCCC3	-0.96
C/C(=N\NS(=O)(=O)c1ccc(Cl)cc1)c1cc(-c2ccccc2)no1	-0.51
O=C(Nc1cccc2ncccc12)c1sc2ccccc2c1Cl	0.23
Cc1ccc(S(=O)(=O)Nc2cc(C)cc(C)c2)cc1	2.36
CNNC(=S)Nc1ccc(F)c(C)c1	1.79
COc1cccc(CNC2CS(=O)(=O)CC2O)c1 (stereo not given)	0.5
O=C1/C(=C/c2cc(Br)cs2)Cc2ccccc21	-0.91
O=S(=O)(c1cc(Cl)c(Cl)cc1Cl)N1CCc2[nH]c3ccc(F)cc3c2C1	-0.85
COCCCn1c2c(c(=O)[nH]c1=O)C(c1ccc(C(=O)O)cc1)C1=C(N2)c2ccccc2C1=O (stereo not given)	-1.05

SMILES	z-score
CN(C)NC(=O)c1csnc1-c1c(Cl)cccc1Cl	3.48 (active)
Cc1cc(C)cc(N2CC(C)Cn3c2nc2c3c(=O)n(CC(=O)O)c(=O)n2C)c1 (stereo not given)	-0.04
CN(C)CCN1C(=O)C(=O)/C(=C(/O)c2ccc(F)cc2)C1c1cccs1 (stereo not given)	1.06
O=C(CSc1nc2ccccc2nc1N1CCCC1)N1CCN(c2ccccc2)CC1	1.57
CC(C)c1ccc(C2N3CC4(C)CN2CC(C)(C3)C4)cc1 (stereo not given)	4.83 (active)
COc1ccc(Cc2nc(-c3ccc(OC)cc3)no2)cc1	0.51
c1ccc2[nH]c(NCCN3CCOCC3)nc2c1	-0.76
O=C(O)CCC(=O)c1ccc2ccccc2c1	0.56
Cn1c(SCC(=O)Nc2cccc(C(F)(F)F)c2)nnc1SCC(=O)Nc1cccc(C(F)(F)F)c1	-0.05
CCCOC(=O)C1=C(C)Nc2nnnn2C1c1cc(Br)ccc1OC (stereo not given)	3.54 (active)
COc1ccc(-c2nn3c(-c4ccccc4)nnc3s2)cc1OC	-0.95
CSc1nnc(/N=C/c2ccccc2O)s1	0.16
O=C(O)CSCC(=O)Nc1ccccc1Sc1ncnc2cc(-c3ccccc3)sc12	-0.26
CCSCCOC(=O)C1=C(C)NC2=C(C(=O)CC(c3cccs3)C2)C1c1ccsc1 (stereo not given)	1.85
CCc1ccc(C(=O)/C=C/Sc2nc3ccccc3o2)cc1	1.33
CCOC(=O)c1cc(CC)sc1NC(=O)c1cccc(C(F)(F)F)c1	0.82
CCCc1nnc(N2C(=O)c3oc4ccc(F)cc4c(=O)c3C2c2ccc(OC)cc2)s1 (stereo not given)	1.52
COC(=O)CCS(=O)(=O)c1ccc2ccccc2c1	1.34
O=C(O)/C=C/C(=O)Nc1cccc([N+](=O)[O-])c1	1.26
CN(C)c1ccc(C2/C(=C(/O)c3ccccc3)C(=O)C(=O)N2CCO)cc1 (stereo not given)	-1.23
CC(C)(C)NC(=S)Nc1ccc(F)c(Cl)c1	16.8
COc1cccc(/C=N/NC(=O)c2cc(C)nc3ccc(Br)cc23)c1O	2.93
Cc1[nH]nc2c1C(c1ccccc1Cl)C(C#N)=C(N)O2 (stereo not given)	-1.03
